Screening data as filed in PubChem BioAssay.
Mcl1-Noxa inh – Mcl-1/Noxa binding inhibitors, primary screen, biochemical, TR-FRET, 1536-well. 220,000 tested, 1.5% active. inhibition, % at 21.7 µM. Induced myeloid leukemia cell differentiation protein Mcl-1 (Homo sapiens), Q07820. TR-FRET Mcl-1/Noxa peptide binding, 2 h;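 active = compounds that cut the protein-peptide binding signal by more than 50% relative to plate controls in a single-dose test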;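 also: His-tagged Mcl-1 with rhodamine Noxa BH3 peptide and terbium anti-His antibody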
Target sequence (Q07820 whole entry, looked up): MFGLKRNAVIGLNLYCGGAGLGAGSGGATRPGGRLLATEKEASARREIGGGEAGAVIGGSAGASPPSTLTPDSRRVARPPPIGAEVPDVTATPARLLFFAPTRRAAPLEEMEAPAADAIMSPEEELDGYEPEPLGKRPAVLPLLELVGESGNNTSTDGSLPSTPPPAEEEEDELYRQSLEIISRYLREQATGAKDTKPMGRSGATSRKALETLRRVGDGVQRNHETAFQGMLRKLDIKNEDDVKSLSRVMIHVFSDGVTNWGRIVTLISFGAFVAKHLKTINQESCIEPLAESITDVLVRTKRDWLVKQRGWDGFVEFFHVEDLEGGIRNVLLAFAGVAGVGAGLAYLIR
Mcl1 Bid PPI – Mcl-1/Bid binding inhibitors, primary screen, biochemical, TR-FRET, 1536-well | TR-FRET Mcl-1/Bid-Dy647 peptide binding | Induced myeloid leukemia cell differentiation protein Mcl-1 (Homo sapiens), Q07820 | AID 1021, 2008 | inhibition, % at 21.7 µM | 220,000 tested, 0.97% active;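 active = compounds that cut the binding signal by more than half at the single screening dose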;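 also: His-tagged Mcl-1 with europium anti-His antibody binding Bid BH3 peptide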
BCLXL inh – inhibitors of human Bcl-xL, primary screen, biochemical, fluorescence polarization, HTS; Bcl-2-like protein 1 (Homo sapiens), Q07817; GST-Bcl-xL / FITC-Bim BH3 peptide fluorescence polarization; inhibition, % at 10.9 µM; 320,000 tested, 0.7% active; AID 2129, 2009;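 active = inhibition above the mean of all tested compounds plus 3 SD, cutoff set per campaign, cut at about 30% in these data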;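 also: inhibitors lower millipolarization by displacing the labeled peptide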
MCL1 BIM primary – inhibitors of MCL1 binding to BIM-BH3, primary screen, biochemical, fluorescence polarization; Induced myeloid leukemia cell differentiation protein Mcl-1 (Homo sapiens), Q07820; GST-MCL1 / FITC-Bim-BH3 fluorescence polarization; inhibition, % at 10.9 µM; 320,000 tested, 0.68% active;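 active = inhibition above the mean inhibition of all tested compounds plus 3 SD, set per campaign, cut at about 40% in these data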;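 also: higher means more loss of mP so more displacement of Bim peptide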
GLD-1 RNA inh – GLD-1/TGE RNA complex disruptors, primary screen, biochemical, fluorescence polarization. AID 2280, 2010. purified GLD-1 + fluorescein TGE RNA. inhibition, % at 5.96 µM. 320,000 tested, 0.44% active;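 active = percent inhibition above a per-plate cutoff, the plate mean of test compounds plus 3 SD, cut at about 30% in these data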
Target sequence (Q17339 whole entry, looked up): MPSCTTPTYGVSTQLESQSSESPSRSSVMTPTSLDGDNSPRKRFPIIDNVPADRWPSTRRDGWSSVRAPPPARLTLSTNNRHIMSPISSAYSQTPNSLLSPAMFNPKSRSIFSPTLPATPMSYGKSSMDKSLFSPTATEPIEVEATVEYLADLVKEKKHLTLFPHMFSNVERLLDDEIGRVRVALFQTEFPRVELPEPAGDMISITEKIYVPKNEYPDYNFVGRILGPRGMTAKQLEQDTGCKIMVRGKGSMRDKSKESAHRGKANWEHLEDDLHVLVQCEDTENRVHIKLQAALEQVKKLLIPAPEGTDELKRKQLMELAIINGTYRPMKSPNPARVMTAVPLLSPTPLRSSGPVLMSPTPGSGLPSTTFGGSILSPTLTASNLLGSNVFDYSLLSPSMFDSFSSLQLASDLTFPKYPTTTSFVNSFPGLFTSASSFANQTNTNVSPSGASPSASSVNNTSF
Bim-Mcl-1 – inhibitors of Bim peptide binding to Mcl-1, primary screen, biochemical, bead-based flow cytometry, multiplex | Induced myeloid leukemia cell differentiation protein Mcl-1 (Homo sapiens), Q07820 | Bim peptide-Mcl-1 binding | inhibition, % at 10 µM | 190,000 tested, 0.1% active | AID 1009, 2008; in the data active = inhibition above about 40%
Each line names hits and unclear results; the compound was inactive in the other large screens. This is a sample that favours compounds with a hit; in the whole collection about 2.3% have one here.

CN(C)c1ccc(/C=C2\SC(N3CCCCC3)=NC2=O)cc1	none (no result: Mcl1-Noxa inh, Mcl1 Bid PPI, Bim-Mcl-1)
Cc1nc(COc2ccccc2Cl)sc1-c1ccnc(N)n1	Mcl1 Bid PPI 55 (no result: Bim-Mcl-1)
c1ccc(-n2cnc3ccccc32)nc1	none (no result: Mcl1-Noxa inh, Mcl1 Bid PPI, Bim-Mcl-1)
COc1cc(/C=N\NC(=O)c2ccc(-c3ccccc3)cc2)cc(Br)c1O	none (no result: Mcl1-Noxa inh, Mcl1 Bid PPI, Bim-Mcl-1)
Nc1nonc1N/N=C\c1ccccc1	none (no result: Bim-Mcl-1)
O=C(O)c1ccc(N2C(=O)/C(=C/c3ccc(-c4ccc([N+](=O)[O-])cc4)o3)C=C2c2ccccc2)cc1	Mcl1-Noxa inh 107.9, Mcl1 Bid PPI 99.4
COC(C(=O)N/N=C(\C)c1ccc(O)cc1)c1ccccc1 (stereo not drawn)	none (no result: Mcl1-Noxa inh, Mcl1 Bid PPI, Bim-Mcl-1)
CCOC(=O)c1ccc(NC(=O)c2c(N)n(Cc3ccccc3)c(=O)[nH]c2=O)cc1	none (no result: Mcl1-Noxa inh, Mcl1 Bid PPI, Bim-Mcl-1)
CCCCNC(=O)CN1CCC2(O)CCCCC2C1c1ccccc1OC (stereo not drawn)	GLD-1 RNA inh 79.3
COc1ccc(-n2c(Cc3cc(=O)[nH]c(=O)[nH]3)nnc2SCC(=O)NC2CCCC2)cc1	none
O=C(Nc1ccc2oc(-c3cccnc3)nc2c1)c1ccc2c(c1)OCCO2	Mcl1-Noxa inh 53
CC1=C(C#N)c2nc(N)c(C#N)c(C)c2/C1=C\c1ccc(OCC(=O)O)c(Cl)c1	Mcl1-Noxa inh 57.1, BCLXL inh 36.5 (no result: Bim-Mcl-1)
Cc1nc2sc(C(c3cccs3)N3CCOCC3)c(O)n2n1 (stereo not drawn)	Mcl1 Bid PPI 75.9
O=C(c1ccccc1)N1CCN(C2CCCCCC2)CC1	Mcl1 Bid PPI 66
CC(=O)c1ccc(-n2c(CCC(=O)O)ccc2-c2cccs2)cc1	Mcl1-Noxa inh 68.8
COc1ccccc1N1C(=O)C(Cl)=C(Nc2ccccc2O)C1=O	Mcl1-Noxa inh 75.8 (no result: BCLXL inh, MCL1 BIM primary, GLD-1 RNA inh)
CC1CCCCC12NC(=O)N(CC(=O)NNC(=O)c1ccc(Br)cc1)C2=O (stereo not drawn)	none (no result: Mcl1-Noxa inh, Mcl1 Bid PPI, BCLXL inh, MCL1 BIM primary, Bim-Mcl-1)
O=C(Oc1coc(CSc2ncccn2)cc1=O)c1cccs1	none
Cc1ccc2c(c1)C1C=CCC1C(C(=O)O)N2 (stereo not drawn)	Mcl1-Noxa inh 107, Mcl1 Bid PPI 89, BCLXL inh 62, MCL1 BIM primary 108
CN(C)c1ccc(/C=C2\CCCc3c2nc2ccccc2c3C(=O)O)cc1	none (no result: Mcl1-Noxa inh, Mcl1 Bid PPI, Bim-Mcl-1)
CCS(=O)(=O)N1CCN(c2ccc(C(=O)N3CCOCC3)cc2[N+](=O)[O-])CC1	none (no result: Bim-Mcl-1)
O=C(Nc1ccc(NC(=O)N2CCN(c3ccccc3O)CC2)cc1)N1CCN(c2ccccc2O)CC1	none (no result: Mcl1-Noxa inh, Mcl1 Bid PPI, Bim-Mcl-1)
CC1CC(C)CN(C(=S)Nc2ccc3nc4n(c(=O)c3c2)CCCCC4)C1 (stereo not drawn)	none
O=Nc1c(-c2cccc([N+](=O)[O-])c2)nc2ncccn12	Mcl1-Noxa inh 54.7 (no result: Bim-Mcl-1)
Oc1ccccc1C1Nc2cccc3cccc(c23)N1	Mcl1-Noxa inh 98.2
CC(=O)c1ccc(N2CCN(C(=O)c3ccc4c(c3)OCO4)CC2)cc1	none (no result: Mcl1-Noxa inh, Mcl1 Bid PPI, Bim-Mcl-1)
Cn1c(=O)c(=O)n(C)c2cc(N3CCCCC3)c(NS(=O)(=O)c3ccc([N+](=O)[O-])cc3)cc21	none (no result: Mcl1-Noxa inh, Mcl1 Bid PPI, Bim-Mcl-1)
NC(=O)c1ccccc1NC(=O)/C=C/c1ccccc1	none
O=C(NCc1ccccc1)N1CCC(Cc2ccccc2)CC1	none (no result: Mcl1-Noxa inh, Mcl1 Bid PPI, Bim-Mcl-1)
COc1ccc(-c2ccc(CCC(=O)O)n2CC(=O)Nc2ccccc2C)cc1	none (no result: Mcl1-Noxa inh, Mcl1 Bid PPI, Bim-Mcl-1)
CC(=O)Nc1ccc(N2CCCC2)cc1	none
CCNC(=O)N(C)C[C@H]1N[C@@](CC)(C(=O)OC)[C@H]2C(=O)N(C)C(=O)[C@@H]12	none (no result: Mcl1-Noxa inh, Mcl1 Bid PPI, BCLXL inh, MCL1 BIM primary, Bim-Mcl-1)
CC1(C)CC(=O)CC(=NCC(=O)O)C1	Mcl1-Noxa inh 65.6
COc1ccc(Cl)cc1NC(=O)N1CCC(C)CC1	none
CCOC(=O)N1CCN(C(=O)CSc2nc3c([nH]c4ccccc43)c(=O)n2CC)CC1	none (no result: Mcl1-Noxa inh, Mcl1 Bid PPI, Bim-Mcl-1)
Cc1ccc2nc(-c3ccc(NC(=O)CCN4C(=O)c5ccccc5C4=O)cc3)sc2c1	Mcl1 Bid PPI 56
Cc1cc(C)n(C)c(=O)c1C#N	none
CSc1nnc(C)c(=O)n1COC(=O)c1cc(Cl)ccc1[N+](=O)[O-]	none
CCOC(=O)CSC(=S)NC(=O)c1ccc(OC)cc1	Mcl1-Noxa inh 55.6
C=CCn1c(O)c(N=NC(=O)CNC(=O)/C=C/c2ccco2)c2ccccc21	Mcl1-Noxa inh 69
Cc1ccc(CN2CCCN(C)CC2)c(C)c1	none (no result: Mcl1-Noxa inh, Mcl1 Bid PPI, Bim-Mcl-1)
Cc1cc(C(=O)N2CC(C)CC(C)C2)n(-c2ccccc2)n1 (stereo not drawn)	none
Cc1ccc(NC(=O)CNCCCN2CCOCC2)cc1S(=O)(=O)N1CCCCC1	Mcl1 Bid PPI 51 (no result: Bim-Mcl-1)
NC(=O)NC(CC(=O)NCCc1ccc(S(N)(=O)=O)cc1)c1ccc(Cl)cc1 (stereo not drawn)	Mcl1 Bid PPI 83.6 (no result: Bim-Mcl-1)
CC(=O)c1ccc2c(c1)C1C=CCC1C(c1ccncc1)N2 (stereo not drawn)	Mcl1-Noxa inh 51
COc1ccc(N2CCN(C(=O)Cn3nnc(-c4ccc(N(C)C)cc4)n3)CC2)cc1	Mcl1-Noxa inh 52.3, Mcl1 Bid PPI 60.5
CC(C)N1CC(C(=O)Nc2ccc(F)c(Cl)c2)CC1=O (stereo not drawn)	none (no result: Mcl1-Noxa inh, Mcl1 Bid PPI, Bim-Mcl-1)
O=C(c1cccc(Cl)c1)N1CCN(Cc2ccncc2)CC1	none (no result: BCLXL inh, MCL1 BIM primary, GLD-1 RNA inh)
COc1cc(O)oc1C=Nc1ccc(C(F)(F)F)cc1	Mcl1-Noxa inh 63.6
Cc1c(Cl)cnc(NC(=O)COC(=O)c2ccc3ncsc3c2)c1Cl	Mcl1-Noxa inh 58, Mcl1 Bid PPI 66
COc1ccccc1C1C2CCCCC2(O)CCN1CC(=O)Nc1ccccc1 (stereo not drawn)	none
COc1cc(/C=C(\C#N)c2nc3ccc(C)cc3[nH]2)c([N+](=O)[O-])cc1OC	none
CCOC(=O)c1c(CSc2ccc(C)cc2)n(C)c2cc(Br)c(O)c(CN(C)C)c12	Mcl1-Noxa inh 86
O=C(Nc1ccc(N2CCCC2)cc1)c1ccc2ccccc2c1	Mcl1-Noxa inh 74
NC1=NC(=O)C2(COC(c3cccnc3)OC2)S1 (stereo not drawn)	BCLXL inh 85.7
C=CCNC(=S)NNC(=O)c1ccc([N+](=O)[O-])cc1	Mcl1-Noxa inh 67.6
COc1ccccc1NC(=O)OC(C)c1ccc(Cl)cc1 (stereo not drawn)	none (no result: Mcl1-Noxa inh, Mcl1 Bid PPI, Bim-Mcl-1)
N#C/C(=C\c1ccc([N+](=O)[O-])o1)C(=O)Nc1ccc(F)cc1	Mcl1-Noxa inh 64.7, BCLXL inh 41.0
